Assay results taken from the supplement of paper PMC12645437, “Orthogonal IMiD-Degron Pairs Induce Selective Protein Degradation in Cells” (ACS Chemical Biology, 2025).
Over roughly 8,300 sequences, “log2 fold change of degron read counts, EGFP-low vs EGFP+ sorted cells (limma voom), compound-induced degradation” has its median near -1.1; the highest 2% begin near 3.2. What follows is part of a selection rich in the highest values, with near analogues and random picks from the rest.

T1: CRBN, Q96SW2
T1 chain: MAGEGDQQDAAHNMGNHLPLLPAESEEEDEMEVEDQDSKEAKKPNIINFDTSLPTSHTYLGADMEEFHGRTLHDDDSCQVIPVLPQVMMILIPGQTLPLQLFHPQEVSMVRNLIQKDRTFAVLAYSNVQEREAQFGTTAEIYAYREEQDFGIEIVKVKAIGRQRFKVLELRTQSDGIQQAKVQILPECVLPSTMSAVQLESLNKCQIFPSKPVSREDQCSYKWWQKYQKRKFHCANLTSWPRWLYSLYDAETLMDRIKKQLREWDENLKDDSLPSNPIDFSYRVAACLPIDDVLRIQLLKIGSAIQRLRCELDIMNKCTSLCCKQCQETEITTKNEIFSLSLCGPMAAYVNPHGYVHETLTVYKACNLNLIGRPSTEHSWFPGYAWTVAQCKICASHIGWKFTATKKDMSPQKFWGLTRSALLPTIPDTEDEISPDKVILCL

B1: 46F_47R_49E_50I_52G_53R_54H_55F_67L_, Q9UKT9 (peptide)
chain: FRCEICGRHFTQKGNLLRHIKL
B2: 46F_47L_49E_50V_52G_53A_54Y_55F_67L_, Q9UKT9 (peptide)
chain: FLCEVCGAYFTQKGNLLRHIKL
B3: 46F_47N_49N_50Q_52G_53R_54W_55F_67L_, Q9UKT9 (peptide)
chain: FNCNQCGRWFTQKGNLLRHIKL
B4: 46L_47L_49N_50Q_52G_53F_54P_55C_67L_, Q9UKT9 (peptide)
chain: LLCNQCGFPCTQKGNLLRHIKL
B5: 46F_47D_49E_50V_52G_53A_54M_55F_67L_, Q9UKT9 (peptide)
chain: FDCEVCGAMFTQKGNLLRHIKL
B6: 46F_47K_49E_50V_52G_53A_54M_55F_67L_, Q9UKT9 (peptide)
chain: FKCEVCGAMFTQKGNLLRHIKL
B7: 46F_47F_49E_50V_52G_53A_54M_55F_67L_, Q9UKT9 (peptide)
chain: FFCEVCGAMFTQKGNLLRHIKL
B8: 46F_47A_49E_50V_52G_53A_54M_55F_67L_, Q9UKT9 (peptide)
chain: FACEVCGAMFTQKGNLLRHIKL
B9: 46F_47S_49E_50V_52G_53A_54M_55F_67L_, Q9UKT9 (peptide)
chain: FSCEVCGAMFTQKGNLLRHIKL
B10: 46F_47E_49E_50V_52G_53A_54M_55F_67L_, Q9UKT9 (peptide)
chain: FECEVCGAMFTQKGNLLRHIKL
B11: 46F_47H_49E_50V_52G_53A_54M_55F_67L_, Q9UKT9 (peptide)
chain: FHCEVCGAMFTQKGNLLRHIKL
B12: 46F_47Y_49E_50V_52G_53A_54M_55F_67L_, Q9UKT9 (peptide)
chain: FYCEVCGAMFTQKGNLLRHIKL
B13: 46F_47Q_49E_50V_52G_53A_54M_55F_67L_, Q9UKT9 (peptide)
chain: FQCEVCGAMFTQKGNLLRHIKL
B14: 46F_47G_49E_50V_52G_53A_54M_55F_67L_, Q9UKT9 (peptide)
chain: FGCEVCGAMFTQKGNLLRHIKL
B15: 46F_47N_49E_50V_52G_53A_54M_55F_67L_, Q9UKT9 (peptide)
chain: FNCEVCGAMFTQKGNLLRHIKL
B16: 46F_47V_49E_50V_52G_53A_54M_55F_67L_, Q9UKT9 (peptide)
chain: FVCEVCGAMFTQKGNLLRHIKL
B17: 46L_47D_49E_50I_52G_53F_54L_55C_67L_, Q9UKT9 (peptide)
chain: LDCEICGFLCTQKGNLLRHIKL
B18: 46F_47A_49P_50Q_52G_53A_54F_55F_67L_, Q9UKT9 (peptide)
chain: FACPQCGAFFTQKGNLLRHIKL
B19: 46F_47W_49N_50Q_52G_53A_54E_55F_67L_, Q9UKT9 (peptide)
chain: FWCNQCGAEFTQKGNLLRHIKL
B20: 46F_47G_49E_50I_52G_53R_54G_55F_67L_, Q9UKT9 (peptide)
chain: FGCEICGRGFTQKGNLLRHIKL
B21: 46L_47G_49E_50I_52G_53F_54C_55C_67L_, Q9UKT9 (peptide)
chain: LGCEICGFCCTQKGNLLRHIKL
B22: 46F_47K_49E_50V_52G_53A_54H_55F_67L_, Q9UKT9 (peptide)
chain: FKCEVCGAHFTQKGNLLRHIKL
B23: 46L_47N_49P_50I_52G_53F_54N_55C_67L_, Q9UKT9 (peptide)
chain: LNCPICGFNCTQKGNLLRHIKL
B24: 46F_47C_49E_50V_52G_53A_54M_55F_67L_, Q9UKT9 (peptide)
chain: FCCEVCGAMFTQKGNLLRHIKL
B25: 46F_47T_49E_50V_52G_53A_54M_55F_67L_, Q9UKT9 (peptide)
chain: FTCEVCGAMFTQKGNLLRHIKL
B26: 46F_47W_49E_50V_52G_53A_54M_55F_67L_, Q9UKT9 (peptide)
chain: FWCEVCGAMFTQKGNLLRHIKL
B27: 46F_47Q_49N_50I_52G_53A_54N_55F_67L_, Q9UKT9 (peptide)
chain: FQCNICGANFTQKGNLLRHIKL
B28: 46F_47Y_49N_50Q_52G_53R_54C_55F_67L_, Q9UKT9 (peptide)
chain: FYCNQCGRCFTQKGNLLRHIKL

Biological target: T1, CRBN, Q96SW2
Assay: log2 fold change of degron read counts, EGFP-low vs EGFP+ sorted cells (limma voom), compound-induced degradation; higher = more compound-induced degradation of the degron-EGFP fusion; degrons are variants of IKZF1/3 zinc finger 2; compound dose not given here
Details: Jurkat, 18 h
[1] = compound: compound 19 (5-tert-butyl-thalidomide)
[2] = compound: compound 22 (5-morpholino-thalidomide)
[3] = compound: compound 33 (diphenyl IMiD analogue)
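Also: pooled lentiviral library of zinc finger degron-EGFP fusions in mCherry-positive Jurkat cells, FACS-sorted after compound exposure, with degron abundance counted by next-generation sequencing.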

Row | Sequence | log2 fold change of degron read counts [1] | log2 fold change of degron read counts [2] | log2 fold change of degron read counts [3] | log2 fold change of degron read counts (compound: thalidomide)
1 | B1 | -2.34 | -2.75 | -1.24 | -1.05
2 | B2 | -0.235 | -1.51 | 0.35 | 0.301
3 | B3 | -2.05 | -2.2 | -1.98 | -1.8
4 | B4 | -1.89 | -1.87 | -1.69 | -1.84
5 | B5 | -0.122 | -0.858 | 0.0809 | 0.0891
6 | B6 | -1.98 | -3.85 | -3.74 | -1.96
7 | B7 | 3.14 | 3.15 | 2 | 0.314
8 | B8 | 3.25 | 1.34 | 0.261 | -0.323
9 | B9 | 2.43 | 1.36 | 1.15 | 0.408
10 | B10 | -1.4 | -1.93 | 0.328 | 1.08
11 | B11 | 1.44 | 1.27 | 0.505 | -0.808
12 | B12 | 3.32 | 3.43 | 2.43 | 0.383
13 | B13 | -0.365 | 2.11 | 2.44 | 3.52
14 | B14 | 3.32 | 2.09 | 1.16 | -0.148
15 | B15 | 0.96 | -0.745 | -0.544 | -0.743
16 | B16 | -0.335 | 1.3 | 1.8 | 2.05
17 | B17 | -0.807 | -1.38 | -0.989 | -0.479
18 | B18 | -0.715 | -2.49 | -1.05 | -1.87
19 | B19 | -1.48 | -2.56 | -2.24 | -2.85
20 | B20 | -1.02 | -2.46 | -2.04 | -2.19
21 | B21 | -0.15 | -0.36 | -0.974 | -0.994
22 | B22 | -2.01 | -3.17 | -2.55 | -1.68
23 | B23 | 0.0324 | -0.534 | -0.051 | 0.589
24 | B24 | 1.54 | 1.34 | 1.7 | 0.852
25 | B25 | -0.151 | 0.976 | 1.67 | 1.62
26 | B26 | 3.14 | 3.46 | 2.23 | 0.316
27 | B27 | -0.813 | 0.399 | 1.05 | 3.08
28 | B28 | -1.93 | -2.09 | -1.97 | -2.28
